Laboratory results: PubChem BioAssay (NCATS)
Records with an inconclusive call do not appear. Calls of active or inactive are those of the source. Unless noted, calls come from the whole dose curve; as a rule, active = well fitted curve in the direction sought with a large enough effect; inconclusive = small, poorly fitted or top-dose-only effect, or another doubt; inactive = no such curve, though single readings can be large; an effect the other way counts as inactive or inconclusive.

Assays:
[1] = KB-8-5-11 Cancer Cell Toxicity qHTS against the NCATS CANVASS Library (AID 1347364)
In short: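 Natural products were titrated in 11 points onto KB-8-5-11 cells, 500 per well, and cytotoxicity was scored from CellTiter-Glo luminescence after 72 hr culture.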

[2] = SDT Cancer Cell Toxicity qHTS against the NCATS CANVASS Library (AID 1347365)
In short: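 Dispense 500 SDT cells per well; pin-transfer compounds; incubate 72 hr at 37C, 5% CO2, 95% RH; add CellTiterGlo and read luminescence.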

[3] = qHTS for ATAD5 Agonist screened against the NCATS CANVASS Library (AID 1347367)
In short: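 Genotoxicity was scored as increased ATAD5-luciferase luminescence in HEK293T after 16hr of exposure, with cell viability measured by fluorescence beforehand in the same well.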

[4] = G06 Cancer Cell Toxicity qHTS against the NCATS CANVASS Library (AID 1347368)
In short: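 Cytotoxicity toward canine glioma G06 cells is scored from cellular ATP via luminescence after 72 hr compound exposure at 500 cells/well.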

[5] = MCF7 Cancer Cell Toxicity qHTS against the NCATS CANVASS Library (AID 1347369)
In short: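 This 72 hr qHTS scored MCF7 viability by CellTiterGlo luminescence, with 500 cells/well; bortezomib titration ran as control.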

[6] = qHTS for ATAD5 Antagonist screened against the NCATS CANVASS Library (AID 1347370)
In short: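 HEK293T cells with a stably integrated ATAD5-controlled luciferase reporter were exposed to compounds (11-pt) alongside 10 uM 5-fluorouridine as ATAD5 stabilizer for 16hr at 37C. Viability was read by CellTiter-Fluor fluorescence, then ATAD5 by luminescence.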

[7] = target: Nuclear receptor subfamily 1 group I member 3 (Homo sapiens) (UniProt Q14994); test: qHTS for Constitutive Androstane Receptor (CAR) Antagonist screened against the NCATS CANVASS Library (AID 1347372)
Sequence of Nuclear receptor subfamily 1 group I member 3 (Homo sapiens) (Q14994 whole entry, looked up): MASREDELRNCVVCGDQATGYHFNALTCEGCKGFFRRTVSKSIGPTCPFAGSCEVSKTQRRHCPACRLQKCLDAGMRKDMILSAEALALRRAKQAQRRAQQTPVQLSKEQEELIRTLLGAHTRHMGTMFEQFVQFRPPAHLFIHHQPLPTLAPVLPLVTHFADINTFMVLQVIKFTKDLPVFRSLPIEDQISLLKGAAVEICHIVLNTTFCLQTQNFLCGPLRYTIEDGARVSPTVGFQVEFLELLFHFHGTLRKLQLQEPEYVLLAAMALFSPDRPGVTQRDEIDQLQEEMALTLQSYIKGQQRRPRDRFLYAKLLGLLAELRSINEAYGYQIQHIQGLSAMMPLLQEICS
In short: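 HepG2 cells stably carrying hCAR and a CYP2B6-2.2kb luciferase reporter were exposed to compounds plus 50 nM CITCO for 24hr at 37C. CAR activity was read by ONE-Glo luminescence, with viability measured first by CellTiter-Fluor.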

[8] = target: Nuclear receptor subfamily 1 group I member 3 (Homo sapiens) (UniProt Q14994); test: qHTS for Constitutive Androstane Receptor (CAR) Agonist screened against the NCATS CANVASS Library (AID 1347373)
In short: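 CAR agonism is scored as CYP2B6-promoter luciferase induction in a double-stable transfected HepG2 line, where 1.5uM PK11195 is included in each well. Compounds were tested over a 24hr exposure.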

[9] = qHTS for Hypoxia signaling pathway (HIF-1) antagonists against the NCATS CANVASS Library (AID 1347374)
In short: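 HRE-bla ME-180 cells (2,000/well, 0.5% dialyzed FBS) were pre-incubated 5 h, then given an 11-point compound series plus CoCl2 (60 uM solution as added) for 17 h at 37C. CCF4 β-lactamase read (ex 405, em 460/530 nm) after 2 h at RT.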

[10] = qHTS for Hypoxia signaling pathway (HIF-1) agonists against the NCATS CANVASS Library (AID 1347375)
In short: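 Inducers of HIF-1 signaling were detected in ME-180 cells bearing an HRE-driven beta-lactamase reporter after 17 h compound exposure. Activity came from CCF4-AM FRET emission ratio (460/530 nm) in qHTS format.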

[11] = 10-beta competent E. coli microbial cell viability qHTS against the NCATS CANVASS Library (AID 1347376)
In short: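 Cytotoxicity toward competent E. coli is scored from cellular ATP content via BacTiter-Glo luminescence following overnight compound exposure at 37C, 5% CO2.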

[12] = qHTS for H2AX Agonists against the NCATS CANVASS Library (AID 1347378)
In short: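 Signal is the 665/620 nm emission ratio from europium cryptate and d2 antibody pair, rising with S139-phosphorylated H2AX. CHO-K1 cells saw test agents for 3 hr at 37C; detection ran 24 hr at room temperature.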

[13] = qHTS for Inflammasome Signaling Inhibitors: IL-1-beta AlphaLISA screen against the NCATS CANVASS Library (AID 1347379)
In short: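 Human THP-1 cells were pretreated 1 hr at 37 °C with compounds (up to 57.5 uM final), then stimulated with LPS (250 ng/mL final) and ATP (1.25 mM final). Secreted IL-1B was read by AlphaLISA after 16 hr.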

[14] = qHTS for Antimalaria activity screened against the NCATS CANVASS Library (AID 1347380)
In short: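 Growth inhibition of asexual erythrocytic P. falciparum Dd2 was quantified by SYBR Green DNA staining. Cultures grew 72 h with compound (11-point series) in hypoxic gas at 37C; lysis and staining lasted 18 h.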

[15] = Inflammasome Signaling qHTS Counterscreen: IL-1-beta AlphaLISA counterscreen against the NCATS CANVASS Library (AID 1347381)
In short: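 To flag interference with the AlphaLISA read-out, a known amount of purified IL-1-beta (4 pg) replaced cell supernatant. Detection used anti-IL-1-beta acceptor beads, biotinylated antibody and streptavidin donor beads at room temperature.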

[16] = Cytotoxicity qHTS for assessment of Hepg2 cells membrane integrity screened against the NCATS CANVASS Library (AID 1347387)
In short: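 Fluorescence proportional to lysed-cell number, from LDH leaking out of HepG2 cells exposed 5 hr at 37C to 0.59 nM - 46 uM compound (11-point qHTS), is measured after 10 min with CytoTox-ONE.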

[17] = Secretion counterscreen for inhibitors of the SERCaMP assay screened against the NCATS CANVASS Library (AID 1347390)
In short: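 Natural products are titrated in an 11-point series up to 77 uM onto SH-SY5Y-GLuc STOP cells for 20 h. Secreted reporter activity is measured as coelenterazine-driven luminescence, with Brefeldin A on each plate.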

[18] = qHTS for activators of dead-cell proteases activity screened against the NCATS CANVASS Library (AID 1347392)
In short: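 HepG2 cells (2000/well) attached 18 h at 37C, then exposed 5 h to compounds (11-point qHTS). Dead-cell protease activity read as luminescence from cell-impermeant AAF-aminoluciferin substrate after 15 min at room temperature.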

[19] = qHTS for inhibitors of Wild type Zika virus screened against the NCATS CANVASS Library (AID 1347396)
In short: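 Luminescent CellTiter Glo read-out of virus-induced cytotoxicity, 72 h post-infection, in Vero 766 cells. Compounds were tested at 11 concentrations; uninfected, vehicle-treated wells defined 100% inhibition.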

[20] = Viability qHTS for inhibitors of the SERCaMP assay screened against the NCATS CANVASS Library (AID 1347400)
In short: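 Cytotoxicity counter-screen: ATP content (CellTiter-Glo luminescence) of SH-SY5Y-GLuc SERCaMP MJH297 cells after 48 h at 37C with compounds in an 11-point qHTS series.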

[21] = Redox Reaction Profiling qHTS: Assay Interference Panel against the NCATS CANVASS Library (AID 1347401)
In short: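 Resazurin (5 uM) conversion to resorufin measured with 200 uM DTT in 50 mM HEPES pH 7.3, 50 mM NaCl. Compounds tested in 11-point qHTS series. Fluorescence (ex 525/em 598 nm) read before and after 15 min dark incubation.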

[22] = qHTS for inhibitors of Rabies Virus screened against the NCATS CANVASS Library (AID 1347402; calls by dose curve)
[23] = Primary qHTS for small molecule stabilizers of the endoplasmic reticulum resident proteome: Secreted ER Calcium Modulated Protein (SERCaMP) assay (AID 1508630)
In short: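 GLuc-SERCaMP-expressing SH-SY5Y cells, pretreated 16 h with compound, are challenged with thapsigargin to empty ER calcium stores; after 4 h, coelenterazine is added directly to the medium and luminescence is imaged.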

[24] = Primary qHTS for inhibitors of nuclear receptor binding SET domain protein 2 (NSD2) in an isogenic RCH-ACV NSD2 p.E1099K mutant (9B) (AID 1645876)
[25] = Primary qHTS for inhibitors of nuclear receptor binding SET domain protein 2 (NSD2) in an RCH-ACV wild type WT cells (2C) (AID 1645877)

SMILES: COc1ccc2c(c1)[nH]c1c(C)nccc12
- Potency [1]: 38.2 µM (active)
- Potency [2]: 24.1 µM (active)
- Potency [3]: inactive
- Potency [4]: 24.1 µM (active)
- Potency [5]: 34 µM (active)
- Potency [6]: 2.41 µM (active)
- Potency [7]: inactive
- outcome [8]: inactive
- Potency [9]: 17.2 µM (active)
- Potency [10]: inactive
- outcome [11]: inactive
- Potency [12]: inactive
- Potency [13]: 31.4 µM (active)
- Potency [14]: 0.0054 µM (active)
- outcome [15]: inactive
- outcome [16]: inactive
- Potency [17]: 62.7 µM (active)
- Potency [18]: inactive
- Potency [19]: inactive
- Potency [20]: 27.8 µM (active)
- Potency [21]: inactive
- outcome [22]: inactive
- Potency [23]: inactive
- Potency [24]: 16.4 µM (active)
- Potency [25]: 8.2 µM (active)
